# Experimental data: PubChem BioAssay (NCATS)
# Records with an inconclusive call do not appear. Entries that show only a call come without a potency. Activity calls are given as the source filed them. Unless noted, calls come from the whole dose curve; as a rule, active = well fitted curve in the direction sought with a large enough effect; inconclusive = small, poorly fitted or top-dose-only effect, or another doubt; inactive = no such curve, though single readings can be large; an effect the other way counts as inactive or inconclusive.
# Experiments:
# [1] = target: ATP-dependent 6-phosphofructokinase (Trypanosoma brucei brucei) (UniProt O15648); test: qHTS Assay to Find Inhibitors of T. brucei phosphofructokinase: hit validation (AID 492961);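 note: luminescence reports ADP formed as PFK phosphorylates fructose-6-phosphate with ATP; series mostly up to about 51 µM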
# Outline: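 Percent activity derived from corrected luminescence, normalized between 0x and 1x enzyme controls, then fitted to concentration-response curves. Conditions: 1.25 nM PFK, 0.1 mM ATP, 0.5 mM F6P, 45 min RT.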
# [2] = target: Ubiquitin carboxyl-terminal hydrolase 1 (Homo sapiens) (UniProt O94782); test: Inhibitors of USP1/UAF1: Pilot qHTS (AID 504865);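 note: rhodamine fluorescence freed from ubiquitin-rhodamine substrate followed over time; top concentration of the series differs between compounds; nearly all actives have a fitted effect of over 35% in size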
# Outline: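 USP1/UAF1 complex at 1 nM preincubated 15 min at room temperature with compound, then Ub-Rho substrate added at 150 nM final. Fluorescence (480/540 nm) read kinetically in 50 mM HEPES pH 7.8, 0.5 mM EDTA, 1 mM TCEP, 0.1 mg/ml BSA, 0.01% Tween-20.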
# [3] = target: D(1A) dopamine receptor (Homo sapiens) (UniProt P21728); test: HTS Assay for Allosteric Agonists of the Human D1 Dopamine Receptor: Primary Screen for Agonists (AID 488981)
# Outline: (§1)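 Tetracycline-induced HEK293 T-REx cells force-coupled to calcium signalling were incubated overnight at 30 C and dye-loaded at room temperature. Calcium flux over 180 s after compound addition flagged agonists; a further 180 s read after EC20 dopamine flagged potentiators.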
# [4] = target: D(1A) dopamine receptor (Homo sapiens) (UniProt P21728); test: HTS Assay for Allosteric Agonists of the Human D1 Dopamine Receptor: Primary Screen for Potentiators (AID 488982)
# Outline: as §1
# [5] = Validation screen for small molecules that induce genotoxicity in human embryonic kidney (HEK293T) cells expressing luciferase-tagged ELG1 (AID 493106)
# Outline: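 ELG1-luciferase reporter readout (ONE-Glo, 30 min, room temperature) after 16 hr compound treatment at 37 °C of HEK293T cells at 2,000 per well. Rising luminescence flags genotoxic stress.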
# [6] = target: ATPase family AAA domain-containing protein 5 (Homo sapiens) (UniProt Q96QE3); test: Validation screen for small molecules that inhibit ELG1-dependent DNA repair in human embryonic kidney (HEK293T) cells expressing luciferase-tagged ELG1 (AID 493107);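 note: series mostly up to about 46 µM; inhibitors lower the ELG1-luciferase luminescence signal; nearly all actives have a fitted effect of over 70% in size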
# Outline: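 Luciferase read-out, ONE-Glo, 30 min at room temperature, follows 16 h co-exposure at 37 C of compound and the DNA-damaging agent 5-fluorouridine. Cells: HEK293T with ELG1-luciferase fusion, 2,000 per well, DMSO as vehicle.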
# [7] = Nrf2 qHTS screen for inhibitors: Validation (AID 493153; active = well fitted inhibition curve with a large enough effect in the main read-out, with a control signal flat, not every such curve was filed as active); conditions: Potency: luciferase luminescence; viability change: measured here: cytotoxicity max response
# Outline: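 Concentration-response on A549 ARE_Fluc reporter cells exposed 18-24 h at 37 C, 5% CO2. Cytotoxicity read first by CellTiter-Fluor fluorescence (Ex 405/Em 525), then Nrf2 inhibition by BugLite luminescence after 15 min.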
# [8] = target: Galactokinase (Homo sapiens) (UniProt P51570); test: qHTS Validation Assay for Inhibitors of Human Galactokinase (GALK) (AID 493189)
# Outline: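 GALK (5 nM) with 35 uM ATP and 100 uM galactose in HEPES pH 8.0 with MgCl2, NaCl, DTT and BSA. Reaction ran 1 h at room temperature. Residual ATP read by Kinase-Glo Plus luminescence.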
# [9] = Validation screen for small molecules that induce DNA re-replication in SW480 colon adenocarcinoma cells (AID 504364)
# Outline: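 Image-based DNA content read-out: Hoechst stain 40 min, total nuclear fluorescence intensity (ex 405 nm, em 500-530 nm) after 48 h compound exposure of 250 SW480 cells/well at 37 C, 5% CO2, versus DMSO vehicle.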
# [10] = target: Peptidyl-prolyl cis-trans isomerase NIMA-interacting 1 (Homo sapiens) (UniProt Q13526); test: qHTS Validation Assay to Find Inhibitors of Pin1 (AID 504536; active = well fitted inhibition curve with a large enough effect in the polarisation, with a control signal flat, not every such curve was filed as active; the % refers to the polarisation)
# Outline: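 Fluorescence polarization competition: compounds (titration) displace HiFluor-488-labeled Pin1-1b peptide from Pin1 (0.3 uM final) in pH 7.5 HEPES buffer with DTT, 10 min at room temperature; %Activity normalized to no-enzyme wells, curves fitted.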
# [11] = target: Phosphoglycerate kinase, glycosomal (Trypanosoma brucei brucei) (UniProt P07378); test: qHTS Validation Assay to Find Inhibitors of Phosphoglycerate Kinase (AID 504547)
# Outline: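 In TEA buffer (100mM, pH 7.6) containing 5mM MgCl2 and 0.01% Tween-20, the GAPDH-coupled PGK reaction proceeded for 60 minutes at room temperature before a single luminescence reading using Kinase-Glo Plus.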
# [12] = target: phosphoglycerate mutase (Leishmania major) (UniProt Q4Q090); test: qHTS Validation Assay to Find Inhibitors of Phosphoglycerate Mutase (AID 504548); conditions: Potency: inhibition qHTS;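 note: end-point luminescence from Kinase-GloPlus after the PGAM reaction; series mostly up to about 58 µM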
# Outline: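 L. major PGAM (1.25nM final) was added to substrate buffer and pinned compound, incubated 45 minutes at room temperature, then Kinase-GloPlus added; luminescence read after 10 minutes. Buffer: 100 mM TEA pH 7.6, 5 mM MgCl2, 0.01% Tween-20.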
# [13] = qHTS for Inhibitors of ATXN expression: Validation of Cytotoxic Assay (AID 588349)
# Outline: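 Cytotoxicity counter-screen: ATP-based luminescent viability (CellTiter Glo) after 72 hr exposure of HEK293 cells to a compound titration at 37 degrees C.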
# [14] = qHTS for Inhibitors of ATXN expression: Validation (AID 588378); note: series mostly up to about 57 µM; nearly all actives have a fitted effect of over 75% in size
# Outline: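 HEK293 cells carrying ATXN2-firefly luciferase reporter, treated with compound 24 h at 37 °C. Viability read first by CellTiter-Fluor (405/525 nm), then reporter expression by Bright-Glo luminescence; controls were a known ATXN2 expression inhibitor and a luciferase inhibitor.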
# [15] = target: D(1A) dopamine receptor (Homo sapiens) (UniProt P21728); test: HTS Assay for Allosteric Agonists of the Human D1 Dopamine Receptor: Primary Screen for Antagonists (AID 488983);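 note: calcium flux response to an EC80 dopamine challenge measured with no-wash dye; nearly all actives have a fitted effect of over 65% in size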
# Outline: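 Calcium-flux read-out in inducible HEK293 T-REx cells expressing D1, dye-loaded 30–90 min at room temperature. Kinetic reads: 180 s after compound (agonist phase), then 180 s after an EC80 dopamine challenge.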
# [16] = target: Estrogen receptor (Homo sapiens) (UniProt P03372); test: qHTS assay for small molecule antagonists of estrogen receptor alpha signaling (AID 588513; active = well fitted curve in the direction sought with a large enough effect in the signal ratio, with a control signal flat, not every such curve was filed as active; the % refers to the signal ratio)
# Outline: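 ER-alpha-UAS-bla GripTite HEK 293 cells in 2% charcoal/dextran-treated FBS medium; compounds titrated (1:2, duplicate), then stimulated with 0.5 nM 17-beta-estradiol for 18 h at 37C. CCF4 beta-lactamase fluorescence; Hill-fit IC50 and efficacy.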
# [17] = target: Estrogen receptor (Homo sapiens) (UniProt P03372); test: qHTS assay for small molecule agonists of estrogen receptor alpha signaling (AID 588514; calls by dose curve; note: nearly all actives have a fitted effect of over 70% in size)
# Outline: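 EC50 and efficacy came from Hill fits of beta-lactamase reporter signal (CCF4 dye, 2 h at room temperature) scaled between DMSO and 20 nM 17-beta-estradiol. Agonist mode: HEK293 ER-alpha-UAS-bla cells in charcoal/dextran-stripped serum medium, 18 h compound exposure at 37 C.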
# Sequence of D(1A) dopamine receptor (Homo sapiens) (P21728 whole entry, looked up): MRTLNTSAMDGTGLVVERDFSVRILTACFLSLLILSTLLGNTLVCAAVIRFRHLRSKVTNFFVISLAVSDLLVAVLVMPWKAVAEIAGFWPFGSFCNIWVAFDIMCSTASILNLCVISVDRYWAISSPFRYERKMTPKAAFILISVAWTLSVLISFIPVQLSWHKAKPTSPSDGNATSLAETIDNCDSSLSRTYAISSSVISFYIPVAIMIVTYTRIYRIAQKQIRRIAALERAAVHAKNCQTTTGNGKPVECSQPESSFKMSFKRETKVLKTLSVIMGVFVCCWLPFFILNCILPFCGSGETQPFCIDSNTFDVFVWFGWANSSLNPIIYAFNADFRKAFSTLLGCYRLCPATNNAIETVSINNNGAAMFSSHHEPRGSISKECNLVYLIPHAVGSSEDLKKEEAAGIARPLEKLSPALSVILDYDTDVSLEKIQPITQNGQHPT
# Sequence of Estrogen receptor (Homo sapiens) (P03372 whole entry, looked up): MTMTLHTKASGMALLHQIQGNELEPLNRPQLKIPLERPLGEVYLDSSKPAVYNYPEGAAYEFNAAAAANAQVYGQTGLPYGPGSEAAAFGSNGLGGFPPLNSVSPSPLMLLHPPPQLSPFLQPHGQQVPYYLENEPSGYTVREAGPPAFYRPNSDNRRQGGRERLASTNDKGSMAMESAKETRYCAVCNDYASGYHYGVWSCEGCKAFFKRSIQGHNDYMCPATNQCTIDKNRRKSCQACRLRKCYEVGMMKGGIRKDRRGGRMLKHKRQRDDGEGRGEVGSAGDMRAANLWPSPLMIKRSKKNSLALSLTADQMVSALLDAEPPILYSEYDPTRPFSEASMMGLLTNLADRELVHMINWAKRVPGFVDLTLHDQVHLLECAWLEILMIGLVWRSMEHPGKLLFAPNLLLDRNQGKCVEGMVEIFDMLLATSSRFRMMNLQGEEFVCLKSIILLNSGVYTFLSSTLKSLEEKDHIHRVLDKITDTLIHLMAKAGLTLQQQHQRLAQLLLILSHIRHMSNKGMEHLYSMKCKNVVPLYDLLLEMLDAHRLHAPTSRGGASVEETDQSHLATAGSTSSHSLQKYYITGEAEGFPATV
# Sequence of Ubiquitin carboxyl-terminal hydrolase 1 (Homo sapiens) (O94782 whole entry, looked up): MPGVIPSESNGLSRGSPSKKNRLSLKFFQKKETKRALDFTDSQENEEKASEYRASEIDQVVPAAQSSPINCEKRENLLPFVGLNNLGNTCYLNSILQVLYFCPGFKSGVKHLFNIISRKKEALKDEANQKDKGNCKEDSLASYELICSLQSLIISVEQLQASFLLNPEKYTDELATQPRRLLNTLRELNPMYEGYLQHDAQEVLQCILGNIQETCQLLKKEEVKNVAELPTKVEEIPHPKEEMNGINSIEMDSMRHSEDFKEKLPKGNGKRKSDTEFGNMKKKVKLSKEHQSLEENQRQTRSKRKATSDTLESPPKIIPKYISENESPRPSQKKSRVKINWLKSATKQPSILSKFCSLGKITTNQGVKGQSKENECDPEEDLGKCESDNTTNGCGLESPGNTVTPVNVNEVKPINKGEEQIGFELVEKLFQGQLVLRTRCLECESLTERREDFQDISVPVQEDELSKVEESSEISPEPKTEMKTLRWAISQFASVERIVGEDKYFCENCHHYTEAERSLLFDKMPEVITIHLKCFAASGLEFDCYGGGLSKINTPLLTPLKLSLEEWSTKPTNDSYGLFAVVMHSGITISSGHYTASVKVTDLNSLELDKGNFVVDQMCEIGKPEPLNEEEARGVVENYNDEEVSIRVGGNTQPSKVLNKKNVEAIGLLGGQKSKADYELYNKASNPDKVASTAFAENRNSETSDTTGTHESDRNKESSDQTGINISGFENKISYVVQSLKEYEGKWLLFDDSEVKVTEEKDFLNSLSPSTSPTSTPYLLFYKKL
# Sequence of ATP-dependent 6-phosphofructokinase (Trypanosoma brucei brucei) (O15648 whole entry, looked up): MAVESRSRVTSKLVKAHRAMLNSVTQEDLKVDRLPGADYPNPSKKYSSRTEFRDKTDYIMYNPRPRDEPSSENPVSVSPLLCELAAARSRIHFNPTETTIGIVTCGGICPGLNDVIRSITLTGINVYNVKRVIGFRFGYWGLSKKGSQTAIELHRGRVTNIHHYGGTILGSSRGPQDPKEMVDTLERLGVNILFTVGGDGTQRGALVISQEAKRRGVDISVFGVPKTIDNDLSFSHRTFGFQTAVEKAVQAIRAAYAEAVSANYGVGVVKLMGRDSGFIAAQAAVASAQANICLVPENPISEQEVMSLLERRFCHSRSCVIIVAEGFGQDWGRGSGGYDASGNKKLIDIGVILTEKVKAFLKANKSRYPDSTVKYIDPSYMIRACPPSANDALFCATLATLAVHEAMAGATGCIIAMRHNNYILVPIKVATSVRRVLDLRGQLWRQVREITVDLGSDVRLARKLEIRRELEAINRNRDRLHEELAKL
# Sequence of ATPase family AAA domain-containing protein 5 (Homo sapiens) (Q96QE3 whole entry, looked up, the tested form may be a part): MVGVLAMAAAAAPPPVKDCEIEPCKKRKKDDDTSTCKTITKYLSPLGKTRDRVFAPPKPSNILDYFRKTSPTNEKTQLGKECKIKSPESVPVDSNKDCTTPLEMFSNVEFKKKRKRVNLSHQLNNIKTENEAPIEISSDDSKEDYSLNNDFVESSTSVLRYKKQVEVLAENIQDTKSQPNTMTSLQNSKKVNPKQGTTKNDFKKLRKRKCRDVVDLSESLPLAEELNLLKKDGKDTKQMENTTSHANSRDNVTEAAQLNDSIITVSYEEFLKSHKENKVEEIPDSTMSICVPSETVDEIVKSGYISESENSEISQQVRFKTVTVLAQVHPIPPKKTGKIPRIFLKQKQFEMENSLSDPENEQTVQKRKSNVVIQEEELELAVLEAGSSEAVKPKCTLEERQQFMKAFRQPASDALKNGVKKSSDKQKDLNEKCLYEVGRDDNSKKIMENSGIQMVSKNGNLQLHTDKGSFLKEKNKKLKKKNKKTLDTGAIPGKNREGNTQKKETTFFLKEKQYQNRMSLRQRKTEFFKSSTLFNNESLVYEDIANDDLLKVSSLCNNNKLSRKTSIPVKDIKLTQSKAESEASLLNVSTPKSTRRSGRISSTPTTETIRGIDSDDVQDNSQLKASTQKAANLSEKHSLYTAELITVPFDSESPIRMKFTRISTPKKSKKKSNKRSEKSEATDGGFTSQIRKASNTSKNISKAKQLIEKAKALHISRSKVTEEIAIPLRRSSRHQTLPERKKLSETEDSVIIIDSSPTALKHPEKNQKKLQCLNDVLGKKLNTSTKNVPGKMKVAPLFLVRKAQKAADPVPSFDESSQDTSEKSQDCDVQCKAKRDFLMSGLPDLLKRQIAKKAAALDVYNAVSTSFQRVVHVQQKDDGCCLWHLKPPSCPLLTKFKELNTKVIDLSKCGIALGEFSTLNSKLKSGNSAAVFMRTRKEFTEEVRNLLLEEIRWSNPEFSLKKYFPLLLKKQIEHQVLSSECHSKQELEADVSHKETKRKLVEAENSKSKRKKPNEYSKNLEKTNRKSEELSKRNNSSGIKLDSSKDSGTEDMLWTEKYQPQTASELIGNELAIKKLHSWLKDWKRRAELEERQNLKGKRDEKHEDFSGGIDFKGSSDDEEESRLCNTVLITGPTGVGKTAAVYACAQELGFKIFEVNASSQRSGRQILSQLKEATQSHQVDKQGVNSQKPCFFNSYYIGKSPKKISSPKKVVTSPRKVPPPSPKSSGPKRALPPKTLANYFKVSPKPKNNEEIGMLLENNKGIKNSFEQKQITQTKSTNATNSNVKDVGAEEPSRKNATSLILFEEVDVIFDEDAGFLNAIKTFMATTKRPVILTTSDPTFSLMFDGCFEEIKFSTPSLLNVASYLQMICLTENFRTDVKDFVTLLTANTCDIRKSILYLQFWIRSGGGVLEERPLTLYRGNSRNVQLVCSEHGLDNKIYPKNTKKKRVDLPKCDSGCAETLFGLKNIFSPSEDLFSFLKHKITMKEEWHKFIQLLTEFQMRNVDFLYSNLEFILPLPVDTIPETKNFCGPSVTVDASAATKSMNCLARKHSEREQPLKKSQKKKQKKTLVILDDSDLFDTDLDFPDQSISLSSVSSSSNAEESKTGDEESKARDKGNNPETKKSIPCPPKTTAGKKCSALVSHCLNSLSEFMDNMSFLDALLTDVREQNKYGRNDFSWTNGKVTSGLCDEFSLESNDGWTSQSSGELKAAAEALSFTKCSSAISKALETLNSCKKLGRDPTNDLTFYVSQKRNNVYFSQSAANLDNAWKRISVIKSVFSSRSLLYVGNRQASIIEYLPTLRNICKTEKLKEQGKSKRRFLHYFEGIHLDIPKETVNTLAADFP
# Sequence of Peptidyl-prolyl cis-trans isomerase NIMA-interacting 1 (Homo sapiens) (Q13526 whole entry, looked up): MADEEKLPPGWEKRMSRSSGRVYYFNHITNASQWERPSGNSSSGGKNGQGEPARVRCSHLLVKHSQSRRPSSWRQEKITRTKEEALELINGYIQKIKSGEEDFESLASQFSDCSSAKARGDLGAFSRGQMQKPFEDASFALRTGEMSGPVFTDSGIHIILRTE
# Sequence of phosphoglycerate mutase (Leishmania major) (Q4Q090 1-553): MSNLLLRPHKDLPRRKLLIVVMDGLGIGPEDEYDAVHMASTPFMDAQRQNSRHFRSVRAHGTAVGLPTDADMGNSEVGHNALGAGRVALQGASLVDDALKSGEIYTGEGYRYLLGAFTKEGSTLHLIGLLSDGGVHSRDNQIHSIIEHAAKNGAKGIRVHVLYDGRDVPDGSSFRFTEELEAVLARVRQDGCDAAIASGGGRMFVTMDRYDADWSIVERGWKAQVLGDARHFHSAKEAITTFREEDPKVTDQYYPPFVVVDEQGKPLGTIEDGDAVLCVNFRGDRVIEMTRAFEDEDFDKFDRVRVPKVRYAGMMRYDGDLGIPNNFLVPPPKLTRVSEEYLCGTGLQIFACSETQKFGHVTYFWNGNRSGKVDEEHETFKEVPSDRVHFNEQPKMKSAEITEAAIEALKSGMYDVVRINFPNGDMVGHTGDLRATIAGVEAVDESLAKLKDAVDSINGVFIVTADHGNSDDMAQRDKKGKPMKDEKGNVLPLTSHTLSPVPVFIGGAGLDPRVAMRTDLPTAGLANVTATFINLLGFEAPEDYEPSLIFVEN
structure (smiles),measurement,setting,value
Cc1cc(=O)oc2cc(O)ccc12,outcome,[1],inactive
same,Potency,[2],inactive
C[C@]12CCC(=O)C=C1CC[C@@H]1[C@H]2[C@@H](O)C[C@@]2(C)[C@H]1CC[C@]2(O)C(=O)CO,outcome,[1],inactive
same,Potency,[2],inactive
COc1cc2nc(N3CCN(C(=O)C4CCCO4)CC3)nc(N)c2cc1OC (stereo not drawn),outcome,[3],inactive
same,Potency,[4],inactive
same,Potency,[5],inactive
same,outcome,[6],inactive
same,Potency,[7],inactive
same,viability change,[7],-1.63%
same,outcome,[8],inactive
same,Potency,[9],inactive
same,outcome,[10],inactive
same,Potency,[11],inactive
same,Potency,[12],inactive
same,Potency,[2],inactive
same,outcome,[13],inactive
same,Potency,[14],inactive
Cc1cc(C2CCCCC2)n(O)c(=O)c1,outcome,[1],inactive
CC1=C(C)C(=O)C(C(CCCCCC(=O)O)c2ccccc2)=C(C)C1=O (stereo not drawn),outcome,[1],inactive
CC1(C)CCC(C)(C)c2cc(NC(=O)c3ccc(C(=O)O)cc3)ccc21,outcome,[1],inactive
Oc1ccc2ccccc2c1SSc1c(O)ccc2ccccc12,outcome,[3],inactive
same,Potency,[15],inactive
same,Potency,[5],inactive
same,outcome,[6],inactive
same,Potency,[7],inactive
same,viability change,[7],7.1%
same,outcome,[10],inactive
same,Potency,[11],inactive
same,Potency,[12],inactive
same,Potency,[2],inactive
same,outcome,[13],inactive
same,Potency,[14],inactive
CC(C)c1ccc2oc3nc(N)c(C(=O)O)cc3c(=O)c2c1,outcome,[1],inactive
Cc1ncc([N+](=O)[O-])n1CC(C)O (stereo not drawn),outcome,[1],inactive
same,Potency,[2],inactive
O=C1CCc2ccc(OCCCCN3CCN(c4cccc(Cl)c4Cl)CC3)cc2N1,outcome,[1],inactive
Cc1ccc(NC(=O)c2ccc(CN3CCN(C)CC3)cc2)cc1Nc1nccc(-c2cccnc2)n1,outcome,[1],inactive
Cc1c(C(=O)NN2CCCCC2)nn(-c2ccc(Cl)cc2Cl)c1-c1ccc(Cl)cc1,outcome,[1],inactive
Cc1cccc(C)c1OCC(=O)N[C@@H](Cc1ccccc1)[C@@H](O)C[C@H](Cc1ccccc1)NC(=O)[C@H](C(C)C)N1CCCNC1=O,outcome,[1],inactive
C[C@H](Cn1cnc2c(N)ncnc21)OCP(=O)(O)O,outcome,[1],inactive
same,Potency,[2],inactive
Nc1cc(C(Cl)=C(Cl)Cl)c(S(N)(=O)=O)cc1S(N)(=O)=O,outcome,[1],inactive
Cn1c(NCCN(CCO)CCCc2ccc([N+](=O)[O-])cc2)cc(=O)n(C)c1=O,outcome,[1],inactive
same,Potency,[2],inactive
Oc1ccc(OCc2ccccc2)cc1,outcome,[1],inactive
same,Potency,[2],inactive
COC(=O)C1=C(C)NC(C)=C(C(=O)OCCCN2CCC(c3ccccc3)(c3ccccc3)CC2)C1c1cccc([N+](=O)[O-])c1 (stereo not drawn),outcome,[1],inactive
COC1=C(OC)C(=O)C(CCCCCCCCCCO)=C(C)C1=O,outcome,[1],inactive
same,Potency,[2],inactive
N=C(N)c1ccc2cc(OC(=O)c3ccc(N=C(N)N)cc3)ccc2c1,outcome,[1],inactive
same,Potency,[2],inactive
CCCCN(CCCC)CCC(O)c1cc2c(Cl)cc(Cl)cc2c2cc(C(F)(F)F)ccc12 (stereo not drawn),outcome,[1],inactive
CCCCc1ccc2nc(NC(=O)OC)[nH]c2c1,outcome,[1],inactive
same,Potency,[2],inactive
CC[C@]1(O)C[C@H]2CN(CCc3c([nH]c4ccccc34)[C@@](C(=O)OC)(c3cc4c(cc3OC)N(C=O)[C@H]3[C@@](O)(C(=O)OC)[C@H](OC(C)=O)[C@]5(CC)C=CCN6CC[C@]43[C@@H]65)C2)C1,outcome,[1],inactive
same,Potency,[2],inactive
N[C@@H](Cc1cc(I)c(Oc2cc(I)c(O)c(I)c2)c(I)c1)C(=O)O,outcome,[1],inactive
CNC[C@@H](O)[C@@H](O)[C@H](O)[C@H](O)CO,outcome,[1],inactive
same,Potency,[2],inactive
O=C(O)CCNC(=O)c1ccc(N=Nc2ccc(O)c(C(=O)O)c2)cc1,outcome,[1],inactive
Clc1ccc(C(Cn2ccnc2)OCc2ccsc2Cl)c(Cl)c1 (stereo not drawn),outcome,[1],inactive
CN(c1nccc(=O)[nH]1)C1CCN(c2nc3ccccc3n2Cc2ccc(F)cc2)CC1,outcome,[1],inactive
same,Potency,[2],inactive
O=C(CS(=O)Cc1ccco1)NCC=CCOc1cc(CN2CCCCC2)ccn1 (stereo not drawn),outcome,[1],inactive
same,Potency,[2],inactive
COCCCOc1ccnc(CS(=O)c2nc3ccccc3[nH]2)c1C (stereo not drawn),outcome,[1],inactive
same,Potency,[2],inactive
CN(C)CCc1c[nH]c2ccc(Cn3cncn3)cc12,outcome,[1],inactive
same,Potency,[2],inactive
CC(C)(S)[C@@H](N)C(=O)O,outcome,[1],inactive
same,Potency,[2],inactive
CCCCC(CC)COC(=O)C(C#N)=C(c1ccccc1)c1ccccc1 (stereo not drawn),outcome,[1],inactive
CC(C)[C@H](N)C(=O)OCCOCn1cnc2c(=O)[nH]c(N)nc21,outcome,[1],inactive
same,Potency,[2],inactive
CCc1nc(N)nc(N)c1-c1ccc(Cl)cc1,Potency,[2],inactive
same,outcome,[16],inactive
same,outcome,[17],inactive
